Results: PubChem BioAssay
Activity calls are given as the source filed them.

How the values were obtained:
[1] = small molecules captured by biotinylated probe aFSTL3 – biochemical, small-molecule microarray, fluorescence 635/667, stem cell growth factor project, primary screen (AID 1064); conditions: higher = more signal;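 also: measures binding of the biotinylated anti-FSTL3 antibody to printed compounds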
[2] = binders from COS7 lysate, DM2A8 probe, primary screen, torsin A project, cell lysate, small-molecule microarray, fluorescence 635/667 (AID 1065); conditions: higher = more signal, COS7 lysate expressing mutant human TOR1A
[3] = small molecules captured by biotinylated probe aFGF2 – biochemical, small-molecule microarray, fluorescence 635/667, stem cell growth factor project, primary screen (AID 1067); conditions: higher = more signal;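 also: measures binding of biotinylated aFGF2 protein to printed compounds on slides; z-score merges feature fluorescence and signal-to-noise across triplicate slides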
[4] = small molecules captured by biotinylated probe aFGF10 – biochemical, small-molecule microarray, fluorescence 635/667, stem cell growth factor project, primary screen (AID 1071); conditions: higher = more signal;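 also: score merges 667 nm spot intensity and signal to noise from triplicate slides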
[5] = target: Neurogenic locus notch homolog protein 2 (Homo sapiens) (UniProt Q04721); test: small molecules binding Notch2 protein – biochemical, small-molecule microarray, 635 nm fluorescence, stem cell growth factors, primary screen (AID 1073); conditions: higher = more signal
[6] = target: Pro-neuregulin-1, membrane-bound isoform (Homo sapiens) (UniProt Q02297); test: small molecules binding neuregulin-1 protein – biochemical, small-molecule microarray, fluorescence 635/667, psychiatric disease protein project, primary screen (AID 1075); conditions: NRG1 binding, 635 nm fluorescence, higher = more signal;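 also: score combines 667 nm spot fluorescence with signal to noise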
[7] = test system: Neuregulin-1 EGF-like domain; test: small molecules binding NRG1 EGF domain – biochemical, small-molecule microarray, 635 nm fluorescence, primary screen (AID 1081); conditions: higher = more signal;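 also: binding of the protein to compounds printed on small-molecule microarray slides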
[8] = FRG1 expression reporter modulators in myotubes – cell-based, C2C12 myotubes, firefly/Renilla luciferase, luminescence, FRG1 inhibition for FSHD, primary screen (AID 1084); conditions: FRG1 promoter luciferase, higher = more signal, called active from +8 up or from −8 down
[9] = small molecules captured by biotinylated probe aFST – biochemical, small-molecule microarray, fluorescence 635/667, stem cell growth factor project, primary screen (AID 1086); conditions: higher = more signal;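 also: score merges 667 nm fluorescence with signal-to-noise of each printed compound spot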
[10] = binders of probe aHhip on microarray, primary screen, stem cell growth factor project, biochemical, small-molecule microarray, fluorescence 635/667 (AID 1087); conditions: higher = more signal;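 also: score merges spot fluorescence at 667nm with spot signal to noise ratio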
[11] = test system: PRMT1 (protein arginine N-methyltransferase 1); test: small molecules binding arginine methyltransferase PRMT1 – biochemical, small-molecule microarray, 635 nm fluorescence, primary screen (AID 1088); conditions: higher = more signal;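 also: binding of Prmt1 protein to compounds spotted on small-molecule microarray slides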
[12] = growth effects on S. cerevisiae YJM789 – YJM789 clinical isolate, OD600, 24 h, basal, primary screen (AID 1089); conditions: higher = more signal, called active from +8 up or from −8 down;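 also: growth of clinical yeast isolate S. cerevisiae YJM 789 seeded 1000 cells per well; test concentration not given here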
[13] = S. pombe growth modifiers, basal conditions – strain 972, OD600, 24 h, no modulator, primary screen (AID 1090);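 also: basal condition with compound alone and no growth modifier present; test concentration not given here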; conditions: S. pombe 972 growth, higher = more signal, called active from +8 up or from −8 down
[14] = budding yeast growth modifiers under rapamycin – strain BY4716, OD600, 96 h, primary screen (AID 1091); also: test concentration not given here; conditions: S. cerevisiae BY4716 + rapamycin, higher = more signal, called active from +8 up or from −8 down
[15] = target: Torsin-1A-interacting protein 2 (Homo sapiens) (UniProt Q8NFQ8); test: small molecules binding lysate-expressed LULL1 – cell lysate, human LULL1 lysate, 635/667 nm fluorescence, primary screen (AID 1092); conditions: small-molecule microarray, hLULL1 lysate binding, 635 nm fluorescence; higher = more signal;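 also: probe is lysate of COS7 cells overexpressing human LULL1; score merges per-feature 667 nm fluorescence with signal-to-noise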
[16] = optical density change of DRC41 E. coli – strain DRC41, OD650, 24 h, E. coli filamentation project, primary screen (AID 1093);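 also: MC1000 strain lacking acrAB efflux and sulA so SOS filamentation is blocked; test concentration not given here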; conditions: E. coli DRC41 growth, higher = more signal, called active from +8 up or from −8 down
[17] = probe aLefty2 binding to arrayed compounds – biochemical, biotinylated probe, 635/667 nm fluorescence, primary screen (AID 1094); conditions: small-molecule microarray, higher = more signal;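 also: score merges spot fluorescence near 667 nm with spot signal-to-noise ratio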
[18] = test system: Noggin (protein binding on small-molecule microarray); test: small molecules binding Noggin protein – biochemical, 635/667 nm fluorescence, primary screen (AID 1095); conditions: 635 nm fluorescence, higher = more signal;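 also: score merges 667 nm feature fluorescence with signal to noise over triplicate slides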
[19] = target: Neurogenic locus notch homolog protein 3 (Homo sapiens) (UniProt Q9UM47); test: small molecules binding NOTCH3 protein – biochemical, 635/667 nm fluorescence, primary screen (AID 1096); conditions: small-molecule microarray, 635 nm fluorescence, higher = more signal
[20] = probe aEGFR binding to arrayed compounds – biochemical, biotinylated probe, 635/667 nm fluorescence, primary screen (AID 1097); conditions: small-molecule microarray, higher = more signal;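 also: probe is a biotinylated anti-EGFR antibody binding compounds printed on slides; score combines fluorescence near 667 nm and signal to noise of each spot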

Chain of Torsin-1A-interacting protein 2 (Homo sapiens) (Q8NFQ8 whole entry, looked up): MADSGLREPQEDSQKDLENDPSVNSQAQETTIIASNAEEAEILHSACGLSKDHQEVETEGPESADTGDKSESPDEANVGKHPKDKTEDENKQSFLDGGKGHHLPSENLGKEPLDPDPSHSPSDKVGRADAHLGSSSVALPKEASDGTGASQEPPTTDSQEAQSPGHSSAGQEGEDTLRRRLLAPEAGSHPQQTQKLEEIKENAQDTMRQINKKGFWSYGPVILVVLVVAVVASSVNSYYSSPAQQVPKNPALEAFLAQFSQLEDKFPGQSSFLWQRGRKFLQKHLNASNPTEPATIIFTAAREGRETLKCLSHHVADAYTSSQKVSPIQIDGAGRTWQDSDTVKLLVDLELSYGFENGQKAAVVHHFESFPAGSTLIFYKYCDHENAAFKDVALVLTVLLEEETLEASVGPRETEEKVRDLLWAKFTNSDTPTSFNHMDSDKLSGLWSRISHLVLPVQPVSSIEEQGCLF
Chain of Pro-neuregulin-1, membrane-bound isoform (Homo sapiens) (Q02297 whole entry, looked up, the tested form may be a part, canonical isoform): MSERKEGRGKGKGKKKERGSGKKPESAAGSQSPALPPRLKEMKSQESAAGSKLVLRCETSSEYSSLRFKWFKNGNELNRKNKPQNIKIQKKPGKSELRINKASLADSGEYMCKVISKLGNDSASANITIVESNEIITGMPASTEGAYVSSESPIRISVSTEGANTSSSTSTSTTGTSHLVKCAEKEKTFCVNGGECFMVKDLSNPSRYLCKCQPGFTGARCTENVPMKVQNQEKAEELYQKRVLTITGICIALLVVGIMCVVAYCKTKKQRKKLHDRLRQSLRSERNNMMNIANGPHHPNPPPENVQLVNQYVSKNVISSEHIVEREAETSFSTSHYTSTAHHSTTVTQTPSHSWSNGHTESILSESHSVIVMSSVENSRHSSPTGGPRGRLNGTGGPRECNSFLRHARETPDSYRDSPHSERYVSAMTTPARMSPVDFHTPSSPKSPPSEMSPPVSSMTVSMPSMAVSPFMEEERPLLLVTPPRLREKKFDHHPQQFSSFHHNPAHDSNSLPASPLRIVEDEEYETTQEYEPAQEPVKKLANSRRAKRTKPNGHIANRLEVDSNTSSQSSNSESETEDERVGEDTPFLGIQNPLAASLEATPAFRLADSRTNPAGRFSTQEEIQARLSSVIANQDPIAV
Chain of Neurogenic locus notch homolog protein 3 (Homo sapiens) (Q9UM47 whole entry, looked up): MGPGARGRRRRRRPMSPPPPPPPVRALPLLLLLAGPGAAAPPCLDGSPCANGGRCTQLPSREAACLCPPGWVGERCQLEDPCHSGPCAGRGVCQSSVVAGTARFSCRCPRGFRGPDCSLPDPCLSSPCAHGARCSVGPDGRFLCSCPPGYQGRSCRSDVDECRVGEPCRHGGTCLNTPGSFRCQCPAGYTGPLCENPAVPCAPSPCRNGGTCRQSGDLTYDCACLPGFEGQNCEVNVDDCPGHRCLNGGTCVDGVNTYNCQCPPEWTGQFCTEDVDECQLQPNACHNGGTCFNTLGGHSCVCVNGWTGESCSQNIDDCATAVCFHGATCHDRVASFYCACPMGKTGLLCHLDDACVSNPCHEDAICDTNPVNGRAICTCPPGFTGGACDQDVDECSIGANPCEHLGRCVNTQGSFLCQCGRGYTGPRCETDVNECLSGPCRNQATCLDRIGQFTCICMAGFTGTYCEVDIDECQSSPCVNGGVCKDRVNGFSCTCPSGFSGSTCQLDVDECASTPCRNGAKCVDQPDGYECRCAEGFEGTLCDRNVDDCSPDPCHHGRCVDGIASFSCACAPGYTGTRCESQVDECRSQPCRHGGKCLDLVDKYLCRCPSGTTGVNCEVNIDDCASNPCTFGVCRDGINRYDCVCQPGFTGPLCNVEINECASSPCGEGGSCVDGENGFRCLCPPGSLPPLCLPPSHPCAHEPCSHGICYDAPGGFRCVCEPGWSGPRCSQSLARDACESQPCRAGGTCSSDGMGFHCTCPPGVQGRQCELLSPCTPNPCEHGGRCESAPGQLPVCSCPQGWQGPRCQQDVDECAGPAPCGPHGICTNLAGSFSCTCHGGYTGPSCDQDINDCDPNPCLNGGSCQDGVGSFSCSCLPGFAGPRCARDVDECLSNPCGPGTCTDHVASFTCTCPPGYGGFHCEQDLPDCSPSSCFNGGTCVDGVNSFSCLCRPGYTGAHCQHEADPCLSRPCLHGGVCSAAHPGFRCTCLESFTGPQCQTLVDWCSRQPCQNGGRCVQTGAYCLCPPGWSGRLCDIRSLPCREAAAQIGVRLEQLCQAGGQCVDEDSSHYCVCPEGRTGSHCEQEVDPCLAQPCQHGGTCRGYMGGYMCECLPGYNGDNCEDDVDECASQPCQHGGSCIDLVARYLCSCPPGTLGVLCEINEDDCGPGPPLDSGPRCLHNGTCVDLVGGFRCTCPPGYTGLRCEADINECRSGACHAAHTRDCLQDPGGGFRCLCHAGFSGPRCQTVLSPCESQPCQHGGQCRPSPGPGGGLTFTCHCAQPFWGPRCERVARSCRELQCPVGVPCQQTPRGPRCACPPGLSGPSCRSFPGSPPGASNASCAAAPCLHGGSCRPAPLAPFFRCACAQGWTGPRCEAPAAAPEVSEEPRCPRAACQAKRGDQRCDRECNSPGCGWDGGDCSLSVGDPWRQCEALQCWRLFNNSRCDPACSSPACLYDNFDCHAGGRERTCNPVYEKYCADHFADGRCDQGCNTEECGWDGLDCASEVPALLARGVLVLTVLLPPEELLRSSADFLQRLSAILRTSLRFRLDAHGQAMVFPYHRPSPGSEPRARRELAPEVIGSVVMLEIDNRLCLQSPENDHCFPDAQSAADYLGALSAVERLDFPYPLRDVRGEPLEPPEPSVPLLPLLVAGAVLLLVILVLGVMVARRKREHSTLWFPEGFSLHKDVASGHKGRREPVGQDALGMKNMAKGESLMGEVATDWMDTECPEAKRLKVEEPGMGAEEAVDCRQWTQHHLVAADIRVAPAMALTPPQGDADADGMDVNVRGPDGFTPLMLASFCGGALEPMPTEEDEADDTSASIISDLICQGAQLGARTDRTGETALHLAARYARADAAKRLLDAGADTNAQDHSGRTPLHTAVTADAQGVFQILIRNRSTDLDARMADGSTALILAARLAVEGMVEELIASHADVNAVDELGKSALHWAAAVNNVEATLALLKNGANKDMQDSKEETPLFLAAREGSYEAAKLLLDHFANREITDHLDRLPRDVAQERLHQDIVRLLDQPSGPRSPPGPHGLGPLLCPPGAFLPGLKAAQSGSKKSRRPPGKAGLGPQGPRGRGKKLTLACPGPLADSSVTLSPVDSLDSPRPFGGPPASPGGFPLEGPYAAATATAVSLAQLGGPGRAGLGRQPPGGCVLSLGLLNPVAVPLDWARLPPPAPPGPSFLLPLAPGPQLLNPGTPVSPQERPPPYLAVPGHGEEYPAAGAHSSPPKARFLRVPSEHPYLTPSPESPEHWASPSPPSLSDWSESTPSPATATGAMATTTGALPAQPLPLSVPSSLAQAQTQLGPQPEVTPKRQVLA

Structure (SMILES)	composite z-score [1]	composite z-score [2]	composite z-score [3]	composite z-score [4]	composite z-score [5]	composite z-score [6]	composite z-score [7]	z-score [8]	composite z-score [9]	composite z-score [10]	composite z-score [11]	z-score [12]	z-score [13]	z-score [14]	composite z-score [15]	z-score [16]	composite z-score [17]	composite z-score [18]	composite z-score [19]	composite z-score [20]
CC(C)=NO[C@@H](C)c1cn([C@H](CO)Cc2ccccc2)nn1	-0.0953	0.463	0.153	0.423	0.579	0.763	0.442	-0.88 (inactive)	0.907	0.132	0.99	-1.93 (inactive)	-2.29 (inactive)	-0.735 (inactive)	1.03	-0.409 (inactive)	-0.127	0.946	0.331	0.255
O=C(NN=C1C[C@@H](O)[C@@H](O)[C@@H]2[C@@H]3C(=O)N(Cc4ccc5c(c4)OCO5)C(=O)[C@@H]3CC[C@@H]12)OCc1ccccc1	0.595	-0.183	-0.0467	0.107	0.133	0.022	-0.17	1.78 (inactive)	0.312	-0.134	-0.0443	0.186 (inactive)	-0.475 (inactive)	-0.4 (inactive)	0.418	0.885 (inactive)	0.0026	-0.0248	-0.142	-0.0433
COC(=O)[C@@H]1CC[C@H](C)[C@@H](c2ccc(C)cc2)N1C(=O)c1ccc(C=NOC[C@@H](O)[C@H]2O[C@@H]3OC(C)(C)O[C@@H]3[C@H]2O)cc1	-0.264	0.123	-0.0138	0.343	0.962	0.441	0.72	0.453 (inactive)	0.794	-0.271	0.886	-1.17 (inactive)	0.459 (inactive)	-0.431 (inactive)	1.23	1.6 (inactive)	-0.0916	0.159	1.14	0.0453
CC(CCN1CCCc2nc(C)c(C)cc21)=NOC[C@@H](C)[C@H](OCc1ccccc1)C(C)C	-0.247	-0.325	-0.15	-0.0055	-0.766	-0.162	-0.995	-0.14 (inactive)	-0.342	0.236	-0.0185	-2.02 (inactive)	-1.8 (inactive)	-0.788 (inactive)	1.4	-0.287 (inactive)	-0.286	-0.187	-0.763	-0.183
O=C1[C@H]2[C@H]3[C@H](O)[C@H](O)CC(=NO[C@@H]4O[C@H](CO)[C@@H](O)[C@H](O)[C@H]4O)[C@H]3CC[C@H]2C(=O)N1c1ccc(F)cc1F	0.552	0.75	0.0159	0.265	0.51	-0.557	-0.977	0.404 (inactive)	0.437	-0.0296	1.08	-0.484 (inactive)	-0.352 (inactive)	-1.99 (inactive)	0.0348	0.356 (inactive)	-0.128	0.161	0.365	-0.0084
CC(CCN1CCc2nc(-c3ccccc3)c(-c3ccccc3)cc2C1)=NO[C@@H](C)c1cc(-c2c(C)cc(C)cc2C)no1	0.037	0.0468	-0.14	0.155	-0.846	0.129	0.55	0.687 (inactive)	0.0035	-0.13	0.535	-0.295 (inactive)	-0.974 (inactive)	-3.2 (inactive)	0.838	-0.394 (inactive)	-0.186	-0.0011	-1.29	-0.17
CCN1C(=O)[C@H]2[C@H]3[C@H](O)[C@H](O)CC(=NO[C@@H]4O[C@H](COC(C)=O)[C@@H](OC(C)=O)[C@H](OC(C)=O)[C@H]4OC(C)=O)[C@@H]3CC[C@H]2C1=O	-0.665	0.588	-0.0319	0.794	0.948	0.357	1	0.186 (inactive)	0.054	-0.0994	1.29	0.461 (inactive)	0.208 (inactive)	0.47 (inactive)	1.05	1.16 (inactive)	0.015	0.597	1.03	0.0091
CC(C)C(=O)N[C@H]1CCCN1C(=O)C=Cc1ccccc1	-0.174	0.253	-0.0212	0.803	0.74	-0.219	0.72	-0.302 (inactive)	0.214	-0.0319	0.876	0.624 (inactive)	0.495 (inactive)	1.02 (inactive)	0.0445	0.267 (inactive)	-0.0022	1.13	0.826	0.125
CC(C)=CCCC(C)=CCON=C1[C@H]2CCn3c(=O)n(-c4ccccc4)c(=O)n3[C@H]2[C@H](O)[C@@H]2O[C@H]12	-0.279	0.207	0.0243	0.0859	0.934	0.634	0.994	-1.52 (inactive)	0.516	-0.0645	1.56	-0.504 (inactive)	-5.66 (inactive)	-0.784 (inactive)	2.36	-1.1 (inactive)	0.207	0.59	1.07	-0.0211
CC(=O)OC[C@H]1O[C@@H](ON=C(C)C)[C@H](OC(C)=O)[C@@H](OC(C)=O)[C@@H]1OC(C)=O	-0.133	1.57	-0.194	-0.526	-0.105	-1.53	-1.47	0.212 (inactive)	0.298	-0.283	-0.312	0.559 (inactive)	-0.159 (inactive)	0.196 (inactive)	-1.31	-0.109 (inactive)	0.089	0.0419	-1.53	-0.0393
